Pf Dd2 growth: inhibitors of Plasmodium falciparum Dd2 growth; P. falciparum Dd2 growth, SYBR Green, 72 h; stronger effect = lower value; activity change, % at 10 µM; actives 2.3% (n = 94,000); AID 1159554; in the data active means activity change below about -80%; inconclusive means no clear call, values can overlap the other calls
C diff growth: inhibitors of Clostridium difficile growth; actives 0.25% (n = 86,000); Clostridium difficile clinical isolate growth, OD600, 24 h; stronger effect = lower value; growth activity, negative = inhibition, % at 16 µg/mL (by protocol);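 active means mean growth activity at or below -80% and every replicate also at or below -80%; inconclusive means mean at or below -80% but some replicate above -80%; inactive means mean growth activity above -80%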
T cruzi growth-1: inhibitors of T. cruzi proliferation; AID 624255; actives 5.9% (n = 77,000); inhibition, % at 8.34 µM; T. cruzi beta-gal in NIH3T3, GalScreen luminescence, 90 h;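 active means mean inhibition above about 93%, with at least 55% of replicates each passing it, limit read from the data, passing the limit was not always enough; inconclusive means only one of those two conditions holds; inactive means neither condition holds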
T cruzi growth-2: inhibitors of T. cruzi proliferation | actives 72% (n = 5,600) | T. cruzi beta-gal in NIH3T3, GalScreen luminescence, 90 h | shares compounds with T cruzi growth-1 | inhibition, % at 8.35 µM;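 active means mean replicate inhibition above about 95% and at least 55% of replicates individually reaching it, limit read from the data; inconclusive means only one of the two criteria is met; inactive means neither criterion is met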
T cruzi growth-3: inhibitors of T. cruzi proliferation | shares compounds with T cruzi growth-1 | T. cruzi beta-gal in NIH3T3, GalScreen luminescence, 90 h | inhibition, % at 2.09 µM | actives 21% (n = 5,600) | AID 651740;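 active means mean inhibition above about 95%, with at least 55% of replicates also reaching it, limit read from the data; inconclusive means meets just one of the two conditions; inactive means meets neither condition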
3T3 cytotox: kills mouse NIH/3T3 fibroblasts; NIH/3T3 viability, CellTiter-Glo ATP luminescence, 90 h; shares compounds with T cruzi growth-1; actives 14% (n = 5,600); AID 651742; cytotoxicity (signal decrease), % at 8.35 µM;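 active means mean signal decrease across replicates above about 35% based on untreated-well scatter, with enough replicates individually passing, limit read from the data; inconclusive means no rule stated though some were filed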
NIH3T3 tox 2: kills mouse NIH/3T3 fibroblasts. actives 56% (n = 5,600). AID 651744. inhibition, % at 24.9 µM. NIH/3T3 viability, CellTiter-Glo ATP luminescence, 90 h. shares compounds with T cruzi growth-1;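 active means mean loss of cell viability signal at or above a set limit, and enough replicates individually reaching it; inconclusive means meets only the mean limit or only the replicate share; inactive means meets neither condition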
Of the large screens only hits and unclear results are named; the others gave an inactive call (follow-up assays come after a bar, where shown). This is a sample that favours compounds with a hit; in the whole collection about 6.8% have one here.

O=C(C[C@@H]1CC[C@H]2[C@@H](COC[C@@H](O)CN2S(=O)(=O)c2ccccc2)O1)Nc1ccc(-c2ccccc2)cc1	T cruzi growth-1 96.7 (no result: C diff growth) | T cruzi growth-2 106.1 | T cruzi growth-3 inactive | 3T3 cytotox inactive | NIH3T3 tox 2 91.9
C[C@@H]1CN([C@H](C)CO)C(=O)c2cccc(NS(=O)(=O)c3ccccc3)c2O[C@@H]1CN(C)C(=O)Nc1ccc(C(F)(F)F)cc1	none
C[C@@H]1CCCCO[C@H](CN(C)C(=O)Nc2ccc(C(F)(F)F)cc2)[C@H](C)CN([C@@H](C)CO)C(=O)c2cc(NC(=O)Nc3ccc(F)cc3)ccc2O1	T cruzi growth-1 111 | T cruzi growth-2 106 | T cruzi growth-3 118 | 3T3 cytotox inactive | NIH3T3 tox 2 inactive
C[C@H](CO)N1C[C@H](C)[C@H](CN(C)S(=O)(=O)c2ccc(Cl)cc2)OCCCC[C@H](C)Oc2ccc(NC(=O)C3CCCCC3)cc2C1=O	T cruzi growth-1 106 | T cruzi growth-2 111 | T cruzi growth-3 inactive | 3T3 cytotox inactive | NIH3T3 tox 2 51
COCC#Cc1ccc2c(c1)O[C@@H](CN(C)Cc1cccnc1)[C@@H](C)CN([C@@H](C)CO)S2(=O)=O	none
C[C@H]1CCCCO[C@@H](CN(C)C(=O)Nc2ccc3c(c2)OCO3)[C@@H](C)CN([C@@H](C)CO)C(=O)c2cc(NC(=O)NC3CCCCC3)ccc2O1	T cruzi growth-1 118 | T cruzi growth-2 113 | T cruzi growth-3 inactive | 3T3 cytotox inactive | NIH3T3 tox 2 inactive
COc1ccc(CN2C[C@H](C)[C@@H](OC)CN(C)C(=O)c3ccc(NC(=O)c4nc5ccccc5s4)cc3OC[C@H]2C)cc1	T cruzi growth-1 inconclusive | T cruzi growth-2 110 | T cruzi growth-3 114 | 3T3 cytotox inactive | NIH3T3 tox 2 inactive
CCCC(=O)N1CC2(CN(C(C)=O)C2)c2c(n(C)c3cc(OC)ccc23)[C@H]1CO	none (no result: T cruzi growth-1)
CC(C)CC#Cc1ccc2c(c1)O[C@@H](CN(C)Cc1cccnc1)[C@@H](C)CN([C@H](C)CO)S2(=O)=O	none (no result: Pf Dd2 growth)
COc1ccc(S(=O)(=O)N2CC[C@@H]3[C@@H](CO)N(C)c4ccc(-c5ccccc5F)cc4[C@@H]32)cc1	none
C[C@H](CO)N1C[C@H](C)[C@@H](CN(C)C(=O)NC2CCCCC2)Oc2ccc(NS(=O)(=O)c3ccc(Cl)cc3)cc2CC1=O	none (no result: T cruzi growth-1)
CCC(=O)N(C)C[C@@H]1Oc2ncc(C#Cc3ccccc3OC)cc2C(=O)N([C@H](C)CO)C[C@H]1C	none
CC(C)NC(=O)N1CC2(C1)[C@H](c1ccccc1)[C@@H](CO)N2C(=O)C1CCC1	none (no result: T cruzi growth-1)
C[C@H](CO)N1C[C@H](C)[C@H](CN(C)C(=O)Nc2ccc(C(F)(F)F)cc2)Oc2ncc(C#C[C@@H](C)O)cc2C1=O	none (no result: T cruzi growth-1)
COC(=O)[C@@H]1[C@@H](CO)[C@@H]2Cn3c(ccc(-c4ccccc4F)c3=O)[C@@H]2N1C(=O)c1ccccn1	none (no result: Pf Dd2 growth)
C[C@@H]1CN([C@H](C)CO)C(=O)c2cc(/C=C/c3ccccc3)cnc2O[C@H]1CN(C)C(=O)Nc1ccccc1F	T cruzi growth-1 124 | T cruzi growth-2 109 | T cruzi growth-3 104 | 3T3 cytotox inactive | NIH3T3 tox 2 inconclusive
CCCC#Cc1ccc([C@@H]2[C@@H](CO)N3CCCCN(Cc4cncnc4)C[C@H]23)cc1	none
COc1ccc(NC(=O)Nc2ccc3c(c2)C(=O)N([C@H](C)CO)C[C@@H](C)[C@H](CN(C)S(=O)(=O)c2ccc(Cl)cc2)OCCCC[C@@H](C)O3)cc1	T cruzi growth-1 115 | T cruzi growth-2 105 | T cruzi growth-3 101 | 3T3 cytotox inactive | NIH3T3 tox 2 inactive
OC[C@@H]1[C@H](c2ccc(C3=CCCC3)cc2)[C@@H]2CN(CCC(F)(F)F)CCCCN12	T cruzi growth-1 104 | T cruzi growth-2 inconclusive | T cruzi growth-3 inactive | 3T3 cytotox inactive | NIH3T3 tox 2 105
C[C@H](CO)N1C[C@H](C)[C@@H](CN(C)S(=O)(=O)c2cccs2)Oc2c(NC(=O)c3cnccn3)cccc2C1=O	none
COc1ccc(S(=O)(=O)N2C[C@@H](O)COC[C@H]3O[C@H](CC(=O)NCc4ccc(Cl)c(Cl)c4)CC[C@@H]32)cc1	T cruzi growth-1 129 | T cruzi growth-2 inactive | T cruzi growth-3 inactive | 3T3 cytotox inactive | NIH3T3 tox 2 43
C[C@@H]1CCCCO[C@@H](CN(C)S(=O)(=O)c2ccc(Cl)cc2)[C@H](C)CN([C@H](C)CO)C(=O)c2cc(NC(=O)Nc3ccccc3)ccc2O1	none (no result: C diff growth)
C[C@H]1CN([C@@H](C)CO)S(=O)(=O)c2ccc(-c3cccc(F)c3)cc2O[C@@H]1CN(C)C(=O)Nc1cc(F)ccc1F	T cruzi growth-1 112 | T cruzi growth-2 106 | T cruzi growth-3 inactive | 3T3 cytotox 43 | NIH3T3 tox 2 86
CN(C)C(=O)c1ccc(-c2ccc([C@H]3[C@H]4CN(C(=O)C5CCC5)CCCCN4[C@H]3CO)cc2)cc1	none
Cc1ccc(-c2ccc3c(c2)O[C@H](CN(C)C(=O)C2CCC2)[C@H](C)CN([C@@H](C)CO)S3(=O)=O)cc1	T cruzi growth-1 121 | T cruzi growth-2 inactive | T cruzi growth-3 inactive | 3T3 cytotox 41 | NIH3T3 tox 2 78
C[C@@H]1CCCCO[C@H](CN(C)Cc2ccncc2)[C@H](C)CN([C@@H](C)CO)C(=O)c2cc(NC(=O)Nc3cccc4ccccc34)ccc2O1	none
CC=Cc1ccc2n(c1=O)C[C@H]1[C@H](CO)[C@@H](C(=O)NCc3ccc4c(c3)OCO4)[C@@H]2N1C(=O)C1CC1 (mixture of isomers)	none
CC(C)CC#Cc1ccc2c(c1)O[C@H](CN(C)Cc1cccnc1)[C@@H](C)CN([C@@H](C)CO)S2(=O)=O	T cruzi growth-1 99.8 (no result: Pf Dd2 growth) | T cruzi growth-2 inactive | T cruzi growth-3 101.9 | 3T3 cytotox inactive | NIH3T3 tox 2 104.3
COc1ccc(CNC(=O)C[C@@H]2C[C@H]3c4cc(NC(=O)C5CCC5)ccc4O[C@H]3[C@H](CO)O2)cc1	T cruzi growth-1 177 | T cruzi growth-2 inconclusive | T cruzi growth-3 inactive | 3T3 cytotox inactive | NIH3T3 tox 2 inactive
C[C@@H]1CN([C@@H](C)CO)C(=O)Cc2cc(NC(=O)Cc3ccccc3)ccc2O[C@H]1CN(C)C	none (no result: T cruzi growth-1)
COc1ccc(CN2C[C@H](O)COC[C@@H]3O[C@H](CC(=O)N4CCc5ccccc5C4)CC[C@H]32)cc1	none (no result: C diff growth)
C[C@H](CO)N1C[C@H](C)[C@H](CN(C)S(=O)(=O)c2ccc(F)cc2)Oc2cc(C#Cc3ccncc3)ccc2S1(=O)=O	Pf Dd2 growth -84, T cruzi growth-1 114 | T cruzi growth-2 inactive | T cruzi growth-3 inactive | 3T3 cytotox inconclusive | NIH3T3 tox 2 65
COc1ccc(S(=O)(=O)N(C)C[C@H]2OCCCC[C@H](C)Oc3ccc(NC(=O)Nc4ccccc4)cc3C(=O)N([C@H](C)CO)C[C@H]2C)cc1	Pf Dd2 growth inconclusive
C[C@@H]1CCCCO[C@@H](CN(C)C(=O)c2ccccc2)[C@@H](C)CN([C@H](C)CO)C(=O)c2cc(NC(=O)Nc3ccc(C(F)(F)F)cc3)ccc2O1	none
O=C(C[C@H]1CC[C@@H]2[C@H](COC[C@H](O)CN2CCC(F)(F)F)O1)N1CCC(Cc2ccccc2)CC1	none

Screening data as filed in PubChem BioAssay.
